# Source: PubChem BioAssay (NCI)
# The panel holds about 83,000 compounds, 20% with a hit somewhere; the sample as a whole holds those more often.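 Treatment: one concentration, 48 hours, 96-well format. Scoring: percent growth, with anything below 10 considered active.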 Unmarked numbers belong to inactive results. Calls of active or inactive are those of the source.
# Experiments:
# Assay in all cases: NCI-60 one-dose screen, 48 h (100 = growth as untreated, 0 = no growth, -100 = all killed)
# Conditions in all cases: 10 µM unless noted
# K-562 leukemia = system: K-562 leukemia
# MALME-3M melanoma = system: MALME-3M melanoma
# MDA-MB-231 breast = system: MDA-MB-231 breast
# RXF 393 renal = system: RXF 393 renal
# SF-268 CNS = system: SF-268 CNS
# SF-295 CNS = system: SF-295 CNS
# SF-539 CNS = system: SF-539 CNS
# UACC-257 melanoma = system: UACC-257 melanoma
# M14 melanoma = system: M14 melanoma
# HCT-15 colon = system: HCT-15 colon
# HT29 colon = system: HT29 colon
# SNB-75 CNS = system: SNB-75 CNS
# SNB-19 CNS = system: SNB-19 CNS
# U251 CNS = system: U251 CNS
# PC-3 prostate = system: PC-3 prostate
# SK-MEL-5 melanoma = system: SK-MEL-5 melanoma
# UACC-62 melanoma = system: UACC-62 melanoma
# LOX IMVI melanoma = system: LOX IMVI melanoma
# SK-MEL-28 melanoma = system: SK-MEL-28 melanoma
# SK-MEL-2 melanoma = system: SK-MEL-2 melanoma
SMILES,growth (K-562 leukemia),growth (MALME-3M melanoma),growth (MDA-MB-231 breast),growth (RXF 393 renal),growth (SF-268 CNS) [%],growth (SF-295 CNS),growth (SF-539 CNS),growth (UACC-257 melanoma) [%],growth (M14 melanoma),growth (HCT-15 colon),growth (HT29 colon),growth (SNB-75 CNS),growth (SNB-19 CNS) [%],growth (U251 CNS),growth (PC-3 prostate),growth (SK-MEL-5 melanoma),growth (UACC-62 melanoma),growth (LOX IMVI melanoma),growth (SK-MEL-28 melanoma),growth (SK-MEL-2 melanoma)
O=C1Nc2ccccc2Oc2ccc(S(=O)(=O)CC3CO3)cc21 (stereo not given),18%,87.7%,48.4%,58.1%,80.2,66.3%,69.7%,65,57.5%,21.2%,58.8%,90.6%,96.9,77.6%,62.3%,90%,67.6%,29.5%,64.1%,85.5%
O=C1Nc2ccc(Cl)cc2/C1=C/c1ccc(OCC(=O)c2ccc(Br)cc2)cc1,102%,84.5%,76.2%,114%,94,99.9%,102%,100,95.6%,99.2%,103%,75.7%,89.7,98.3%,81.8%,96.9%,83.4%,108%,99.3%,113%
COc1cccc(-c2nn(-c3ccccc3)cc2-c2ccnc(N3CCN(C(=O)c4ccccc4)CC3)c2)c1,31.4%,89.7%,64%,95.7%,94.2,89.1%,87.1%,101,81.2%,39.8%,87.2%,65.9%,85.5,78.4%,46.6%,49.8%,62.4%,87.5%,84.2%,89%
CN(C)CCCOc1c2ccccc2nc2c1oc1ccc(Cl)cc12,-14.3% (active),-8.62% (active),7.86% (active),-74.1% (active),14.6,5.01% (active),6.92% (active),20,-87.3% (active),-21.4% (active),-43.4% (active),5.58% (active),16.1,16.7%,5.23% (active),-16% (active),-49.7% (active),-85.1% (active),9.1% (active),9.55% (active)
O=c1[nH]c2ccccc2cc1CSc1ccccc1Nc1nccc(-c2ccc(C(F)(F)F)cc2)n1,58.6%,63.6%,69%,2.21% (active),70.4,72.7%,45.5%,104,92.1%,69.1%,56.1%,66.4%,59.6,47.5%,56.6%,96.2%,70.4%,19.8%,84.9%,89.8%
Cc1sc2nc(NCc3ccccc3Cl)[nH]c(=O)c2c1C,54.8%,100%,73%,94.3%,87.6,80.2%,77.7%,106,105%,47.3%,103%,82.8%,102,72.9%,73.9%,72.9%,75.8%,68.8%,98.6%,106%
CCOC(=O)c1c(Nc2ccccc2)nn2c(N)c(C#N)c(-c3ccc(Cl)cc3)nc12,69.1%,85%,69.9%,64.6%,61.1,26.8%,64.3%,95.8,81.2%,76%,73.1%,-11.2% (active),89.8,44.6%,40.9%,94.8%,70%,49.3%,78.5%,87%
C/C(=N/NC(N)=S)c1ccc(Nc2nc(SCC(C)C)nc(-c3ccc(F)cc3)c2C#N)cc1,4.78% (active),24.9%,15%,-45.4% (active),25.3,-69.8% (active),-58.6% (active),63.3,28.3%,25.2%,15%,80.6%,15.4,-39.6% (active),-14.5% (active),37.3%,-18.4% (active),-20% (active),-9.66% (active),11.1%
CN(C)CCCNc1c2ccc(Cl)cc2nc2c1oc1ccccc12,3.28% (active),14.6%,-17.5% (active),-68.1% (active),23,-25.1% (active),-68.7% (active),32,15.5%,-20.6% (active),-22.2% (active),29.9%,16.5,18.8%,13.7%,-98.1% (active),13.4%,-83.4% (active),16.4%,21.3%
CC(=O)Oc1ccccc1C(=O)Nc1ccc(C(=O)/C=C/c2ccncc2)cc1,6.54% (active),86.6%,33.6%,-4.73% (active),85.5,49.5%,4.63% (active),92.4,30.3%,-23.9% (active),5.38% (active),48.4%,76,21.1%,70.4%,74%,50.3%,-73.6% (active),55.8%,108%
OC1CCc2c(-c3ccc4ncnc(N5CCc6cc(F)c(Cl)cc65)c4c3)cncc21 (stereo not given),60.9%,64.5%,40.2%,8.06% (active),43.3,54%,53.7%,89.4,74.4%,41.1%,65.6%,31.7%,57.2,69.6%,41.3%,54%,43.5%,54%,73.6%,46.7%
Clc1ccc2c(NCCCN3CCOCC3)c3oc4ccccc4c3nc2c1,13.2%,40.6%,33.8%,29.1%,48.6,31.3%,26.5%,87.4,42.7%,21.6%,25.6%,52.4%,54.1,34.5%,48.6%,79.7%,66.6%,17.3%,70.6%,81.3%
CC(C)(C)OC(=O)N1C(=O)c2c(c3c4ccccc4[nH]c3c3ccc4ccccc4c23)C1=O,42.2%,48.1%,66.8%,59%,63.3,50.2%,62.1%,77.2,37.3%,51.6%,51.6%,79.5%,97.2,58.8%,42.8%,60.4%,60.3%,57.5%,63.2%,42.7%
O=C(CSc1nc2sc3c(c2c(=O)n1-c1ccc(Cl)cc1)CCCC3)N/N=C/c1ccc(F)cc1,45.4%,100%,86.2%,118%,102,106%,102%,109,90.5%,73.9%,60.6%,107%,101,67.1%,87.1%,103%,97%,95.9%,108%,136%
Cc1nc(-c2cc3ccccc3oc2=O)ccc1C(=O)/C=C/c1ccc(N2CCOCC2)cc1,38%,57.5%,54.3%,89.6%,75.3,66%,45.2%,89,45.6%,54.5%,80.4%,58.9%,79.9,89.8%,86.6%,71.5%,52.1%,31.3%,72.8%,91.4%
